The full ranking holds about 33,000 sequences; the median of “e-score” is about -0.038, and the highest 2% start at about 0.33. Shown is part of a subset that was picked to be rich in the highest values.

The target in the experiment is T1, GST-Rok-C97-191 (Bacillus subtilis subsp. subtilis str. …, UniProt O34857 97-191).
T1 sequence: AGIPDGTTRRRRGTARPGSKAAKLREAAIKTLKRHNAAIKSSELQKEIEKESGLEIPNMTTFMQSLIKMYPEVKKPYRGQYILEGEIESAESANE
Briefly: protein binding microarray; Rok is a gene silencer of Bacillus subtilis; high values mean tight binding. To be noted: protein: recombinant; tags: GST (pTH5325, pDEST15-Magic modified); dsDNA, one strand shown. The gist of the method:
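Every oligonucleotide joins a 25-mer constant primer to a 35-mer variable part drawn from a de Bruijn sequence of order 10, so each non-palindromic 8-mer appears at least 32 times and each palindromic 8-mer 16 times. The preference for every 8-mer is reported as a unitless, rank-based enrichment score (E-score). This score spans 0.5 for the most favored 8-mer to −0.5 for the most disfavored.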
For the sequence CAACAAGA, the binding signal stood at -0.163 E-score.
On to GATTGTAC, for which the binding signal came to 0.365 E-score.
In the case of CTAGTAAA, the binding signal was 0.289 E-score.
Take CGCTACGA: the binding signal was determined as 0.0242 E-score.
Under AATTTTAG stands 0.259 E-score; under CTACCTAG, 0.243 E-score.
Regarding CTACAGTA, the binding signal was 0.235 E-score.
With CCCTTCGC, the binding signal came to -0.198 E-score.
As to ACTACAAG, the binding signal was 0.137 E-score.
ACTACTCT: the binding signal is 0.19 E-score.
Take ATACGTAA: the binding signal worked out at 0.371 E-score.
With ATAAATAC, the binding signal amounted to 0.287 E-score.
For CTTATTCA the value was 0.048 E-score; for CTATGAGC, -0.0781 E-score; for AATATTGG, -0.0277 E-score.
With ACATTTGC, the binding signal is 0.205 E-score.
For CCTACAGA the value was 0.064 E-score.
For the sequence AAAAAGAG, the binding signal was found to be -0.0136 E-score.
Consider TAGGTAGA, for which the binding signal was 0.386 E-score.
As to GGTAGATA, the binding signal was determined as 0.432 E-score.
With GCTAGCCA, the binding signal is 0.153 E-score.
As to ATATTTTG, the binding signal is 0.237 E-score.
Regarding GACCGCTA, the binding signal was 0.0642 E-score.
As to TATGACGA, the binding signal was found to be 0.0683 E-score.
Under ATAGATTC stands 0.34 E-score; under ATTGCTGG, 0.137 E-score.
On to CAATTATA, for which the binding signal is 0.291 E-score.
For AAGCTTGC, the binding signal is -0.0667 E-score.
Consider AAGGGCAG, for which the binding signal was -0.195 E-score.
With AAACTATG, the binding signal was 0.229 E-score.
On to AGGTCACA, for which the binding signal is -0.186 E-score.
On to CTTGACGA, for which the binding signal was -0.14 E-score.
As to AGAGTTTC, the binding signal was -0.0267 E-score.
On to CTAATATC, for which the binding signal amounted to 0.141 E-score.
Consider ACAACCGG, for which the binding signal came to -0.0576 E-score.
Turning to AAGGTAGC, the binding signal amounted to 0.158 E-score.
GAGCTAGC: the binding signal was 0.0567 E-score.
With ATATTTGC, the binding signal stood at 0.295 E-score.
Under CGTAGAAA stands 0.338 E-score; under TAGTTATA, 0.39 E-score; under CCATCTAC, 0.213 E-score.
Turning to CATTCATA, the binding signal was 0.181 E-score.
For CGTGTTAC the value was 0.0253 E-score.
Take ATAATAAG: the binding signal worked out at 0.331 E-score.
On to AGGTAGAC, for which the binding signal was 0.093 E-score.
Under ATACACAT stands 0.214 E-score; under GCTCGCAA, -0.145 E-score; under GCGCCGGA, -0.0972 E-score.
Under ACTAGAAC stands 0.255 E-score.
CTTTAGGC: the binding signal was determined as -0.0933 E-score.
As for ACCTCGAT, the binding signal is 0.113 E-score.
On to ATGTAAAC, for which the binding signal is 0.031 E-score.
On to ATAAACTG, for which the binding signal turned out to be 0.199 E-score.
For the sequence CTTATTAC, the binding signal amounted to 0.332 E-score.
As for AAATAGCC, the binding signal turned out to be 0.0812 E-score.
Under CAAGTTGA stands -0.0731 E-score; under ATTGACCG, -0.00184 E-score.
Under TGATAGAA stands 0.385 E-score.
Turning to CTAGAAAA, the binding signal was 0.312 E-score.
On to TCCGCTCA, for which the binding signal is -0.118 E-score.
Regarding ATGTACAG, the binding signal was found to be 0.317 E-score.
Under CGTCGCTC stands -0.161 E-score.
In the case of TTCTACAA, the binding signal amounted to 0.362 E-score.
As to GTGCAGTA, the binding signal came to 0.196 E-score.
On to ATAAACGG, for which the binding signal worked out at 0.19 E-score.
For CGTAGTAG, the binding signal was found to be 0.223 E-score.
For GAACCGAA the value was 0.00912 E-score.
Under ATGTAGTC stands 0.156 E-score; under GCGAGACC, -0.114 E-score; under GGTAAAAC, 0.121 E-score.
Take ATTAACTC: the binding signal was found to be 0.124 E-score.
As to CTCTATCA, the binding signal turned out to be 0.0167 E-score.
Take GTCTACCA: the binding signal turned out to be 0.15 E-score.
For CGTAGAAG the value was 0.0648 E-score; for AAAGTACC, 0.291 E-score; for GTATAGTA, 0.25 E-score.
For CTATTTAC the value was 0.349 E-score; for AACCAATT, 0.204 E-score.
CAAGCTGC: the binding signal was -0.171 E-score.
For ACAGTCCC the value was -0.126 E-score; for TGGAGCCA, -0.182 E-score; for AGTATAAA, 0.289 E-score.
On to GAAATGCA, for which the binding signal came out at -0.0957 E-score.
Regarding ATATTGTA, the binding signal was determined as 0.363 E-score.
Turning to ATCTACTG, the binding signal turned out to be 0.423 E-score.
On to TAATAGCA, for which the binding signal was determined as 0.276 E-score.
For GAATCTCC the value was 0.0847 E-score; for CTATAAGA, 0.156 E-score.
Regarding AAAATACG, the binding signal is 0.266 E-score.
For the sequence ATATAGAC, the binding signal was -0.00572 E-score.
For the sequence ACTATGTA, the binding signal amounted to 0.356 E-score.
AGGTAGTC: the binding signal was determined as 0.0784 E-score.
CTGAGTCA: the binding signal is -0.156 E-score.
With ACGGAAAG, the binding signal is -0.117 E-score.
Regarding GAGAGCTC, the binding signal is -0.123 E-score.
Consider ATCTACGG, for which the binding signal was found to be 0.0258 E-score.
For the sequence GTAGCTAC, the binding signal came out at 0.428 E-score.
With GGGAAATA, the binding signal was 0.229 E-score.
Take CGAGTGCG: the binding signal was -0.0584 E-score.
For TAGACGAA, the binding signal turned out to be -0.0468 E-score.
Regarding ATACAAAG, the binding signal is 0.17 E-score.
For the sequence ACTTGTTC, the binding signal stood at 0.195 E-score.
As to ATGATATA, the binding signal is 0.386 E-score.
Under CTGAAGCA stands -0.0795 E-score; under CGATAGAC, 0.063 E-score; under CACTATAA, 0.155 E-score.
As for GATATAAA, the binding signal amounted to 0.34 E-score.
On to GTCTACGA, for which the binding signal was -0.0769 E-score.
On to ATACTAAA, for which the binding signal worked out at 0.39 E-score.
For TACATACA, the binding signal was 0.253 E-score.
In the case of AATAAATA, the binding signal is 0.258 E-score.
Consider ACCTCTCG, for which the binding signal was 0.00338 E-score.
For the sequence TCATAGGA, the binding signal is 0.154 E-score.
On to CTAATTTC, for which the binding signal amounted to 0.272 E-score.
Take ATATAGTA: the binding signal turned out to be 0.438 E-score.
ATATTTAG: the binding signal was 0.201 E-score.
Take TACAGGAA: the binding signal came out at 0.0535 E-score.
Consider AAACTAGG, for which the binding signal is 0.285 E-score.
Regarding CATTTTTA, the binding signal is 0.184 E-score.
For the sequence GAAACTCC, the binding signal worked out at 0.0382 E-score.
Under AAAGGATG stands -0.047 E-score; under TTACGTAA, 0.261 E-score; under TTCCTCAA, 0.041 E-score.
As to AGAACTGG, the binding signal was -0.0864 E-score.
Turning to ATAGTAGG, the binding signal turned out to be 0.329 E-score.
For AAATACGG, the binding signal worked out at 0.213 E-score.
For CACTAGCA the value was -0.154 E-score; for CCCTAGCG, -0.135 E-score.
Turning to ATATTACA, the binding signal came to 0.304 E-score.
In the case of GCCCTGTA, the binding signal turned out to be -0.192 E-score.
Regarding AAGTAAAC, the binding signal stood at 0.116 E-score.
Consider ATTTTATC, for which the binding signal stood at 0.328 E-score.
For AAAAGTGG, the binding signal was 0.0303 E-score.
For GTACCAAC the value was 0.0505 E-score.
Regarding GTATAACA, the binding signal is 0.141 E-score.
For TCCCTCGA the value was -0.0813 E-score; for AAGTACTT, 0.325 E-score.
On to CCGTTCTA, for which the binding signal is 0.108 E-score.
On to CTACTATA, for which the binding signal worked out at 0.371 E-score.
With AAATGTAC, the binding signal amounted to 0.364 E-score.
Turning to AGCTCGTC, the binding signal is -0.149 E-score.
As for CATTAACC, the binding signal stood at -0.0128 E-score.
Consider AAGTATGA, for which the binding signal worked out at 0.179 E-score.
Under ATAATTTC stands 0.36 E-score; under GGCGACAC, -0.0519 E-score.
Consider TAAAGATA, for which the binding signal is 0.27 E-score.
Consider CTTATTTA, for which the binding signal was 0.184 E-score.
Take ACATGTTA: the binding signal was determined as 0.144 E-score.
For GTAAACGA, the binding signal was -0.119 E-score.
AAGTCTAG: the binding signal is 0.0844 E-score.
On to CGGTAGAG, for which the binding signal was -0.0194 E-score.
For the sequence CTTACCAA, the binding signal is 0.0678 E-score.
Under TAAGTCAA stands -0.0154 E-score; under TACCATAA, 0.354 E-score; under TCGGTCAA, 0.044 E-score.
Under ATAGTACA stands 0.347 E-score.
GTAGATAC: the binding signal was 0.381 E-score.
On to CGAATCAA, for which the binding signal came out at -0.196 E-score.
Under ACGTGGCA stands -0.0377 E-score; under AACTACAA, 0.348 E-score.
For ACTTTCAT, the binding signal was 0.0835 E-score.
For the sequence CGCGCTAA, the binding signal is 0.329 E-score.
Turning to ACTGACAT, the binding signal was -0.113 E-score.
As for AATGCCCT, the binding signal worked out at 0.0279 E-score.
Under CTAGCCGC stands -0.192 E-score; under CTGAAAAG, 0.0606 E-score; under CTATTATA, 0.329 E-score.
In the case of CGAAACTA, the binding signal is 0.425 E-score.
For GAATACTA, the binding signal was determined as 0.209 E-score.
Consider TCTCCGAA, for which the binding signal amounted to 0.161 E-score.
With CTTTTATA, the binding signal worked out at 0.236 E-score.
Consider GAGTACTA, for which the binding signal worked out at 0.0418 E-score.

The record behind these values is paper PMC6212790, “How bacterial xenogeneic silencer rok distinguishes foreign from self DNA in its resident genome”.
